Laboratory results as given in the OligoGym collection.

biological target: ADAD1; experiment: pooled miR-30 sensor sort-seq; sequence = guide strand; details: shRNA
Also: reference of the scale not given here.

Sequence | sensor-assay potency score (higher = more potent)
TAAACCGACTTAACATTGCAGC | -0.535
TCAACTTACATTTAGCTTCTTG | -0.0304
TAGTTATCGTCTTTGTCGCTGG | -0.46
TTTAGGACAGTAAACAGTCAGA | -1
TTGATTTTTCCATCATAGCAGG | -0.926
TATAGCTACAACCTCATGTTGT | 0.156
TTGCTGTAACAACAGCATGAGT | -1.53
TTAGTTGATTAAATCTTTCTTT | 0.397
TTGACTAAGTAAAACATTGGAA | -0.221
TAAGAAGAGACCTTCTTGCTGT | 0.614
TAAACTAATATGAGGTCTGTTG | -1.14

biological target: ADAM18; experiment: as above; details: shRNA

Sequence | sensor-assay potency score (higher = more potent)
TATAACAGTCAATTTGAACTGG | 0.382
TTATATGCTCAAATCTTGCTGA | -0.162
TTATACTCTGCATTCTCTCTGT | 0.461
TCATTTGACTTAATCTTCCGTG | 0.722
TATTCCTTCAGAACCTTCGTGG | 0.508
TTGAACTGGGTAAACATAGTGT | -0.273
TTGATGTACAACATGGTCCAGA | -0.506
TATGTGGCTGAACACAAGCTAA | -1.54
TATGACTGTAATTTACTGCTAA | 0.177
TTCATTATATGTATAAACCAAA | -1.38
TAACAGTCAATTTGAACTGGGT | 0.214
TTTGACTTAATCTTCCGTGGAA | 0.749

biological target: ADAP1; experiment: as above; details: shRNA

Sequence | sensor-assay potency score (higher = more potent)
TCTTTGAAGTACATGAGCCTGC | 0.0128
TTCTGTCAGCACAAACTTCCGG | -0.508
TGAAATACTTCAGAGCACCCTC | -0.32
ATTTCTGTTGAAATACTTCAGA | -1.12
TAGATGAAGATGTTACGGGTGC | -0.0419
TCTGTCAGCACAAACTTCCGGC | 0.0597
TTCACCTTGCTGACCTGGGGGA | -0.267
TTCTGTTGAAATACTTCAGAGC | -0.664
TAGGGCTCCTGCTTCTCCGGGT | 0.35
AAACAGAAACTTGCGGTCGGGC | -0.903
TCGTTCTGTCAGCACAAACTTC | -1.49
TTGAAGTACATGAGCCTGCGGT | -0.124

biological target: ADCYAP1; experiment: as above; details: shRNA

Sequence | sensor-assay potency score (higher = more potent)
TTATCCCATAGACCAGCAGGGC | -1.43
TGTTTGGATAGAACACACGAGC | -1.09
TAGCTGTCCGTGAAGATCCCGT | -0.391
